# Screens as filed in PubChem BioAssay.
# In the library only some 3.5% were active in any assay of this set; here they are far more common.
# TEAD-YAP inh: TEAD-YAP interaction inhibition; AID 1259422; 640,000 tested, 1.4% active; inhibition, % at 9.12 µM; HEK-TIYL cells, TEAD-Gal4/YAP UAS-luciferase luminescence; in the data active = inhibition above about 32%;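 also: 0% = median of test compound wells and 100% = reference inhibitor wells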
# GPR151 ag: activates the human receptor GPR151; Q8TDV0; PathHunter beta-arrestin GPR151 cells, luminescence; activation, % at 11.2 µM; 650,000 tested, 1% active; in the data active = activation above about 4.9%;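 also: 0% = median of compound wells and 100% = cells with positive control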
# Target sequence (Q8TDV0 whole entry, looked up): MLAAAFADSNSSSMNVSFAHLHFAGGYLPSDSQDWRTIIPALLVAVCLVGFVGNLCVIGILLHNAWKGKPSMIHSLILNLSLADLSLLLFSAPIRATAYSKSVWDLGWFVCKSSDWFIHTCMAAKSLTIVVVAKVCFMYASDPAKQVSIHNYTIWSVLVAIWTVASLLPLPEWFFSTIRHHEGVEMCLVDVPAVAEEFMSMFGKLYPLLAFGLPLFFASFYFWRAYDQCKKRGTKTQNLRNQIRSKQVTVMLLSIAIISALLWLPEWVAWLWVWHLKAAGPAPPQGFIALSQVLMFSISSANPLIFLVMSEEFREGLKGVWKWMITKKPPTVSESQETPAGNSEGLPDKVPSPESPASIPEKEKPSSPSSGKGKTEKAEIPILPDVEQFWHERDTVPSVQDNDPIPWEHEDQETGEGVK
# FBW7 activator: activators of human E3 ligase FBW7 | Q969H0 | AlphaScreen FBW7–phospho-cyclin E peptide binding, activator screen | normalized activity (activation), % at 26.1 µM | 650,000 tested, 0.13% active; in the data active = normalized activity above about 1.9%;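 also: purified mutant Fbw7 with reduced substrate affinity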
# MITF inh: human MITF inhibition, primary screen; O75030; AlphaScreen MITF homodimerization, bead proximity signal; inhibition, % at 2.6 µM; 650,000 tested, 0.91% active; AID 1259374; in the data active = inhibition above about 50%;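 also: 0% = vehicle wells with protein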
# * = called active by the depositor.
SMILES,TEAD-YAP inh,GPR151 ag,FBW7 activator,MITF inh
COc1cc(/C=N/NC(=O)c2ccccc2O)cc(Br)c1O,-19.5,-0.6,0.0,3.1
CC(C)(C)n1nc2c(c1NC(=O)CSCc1ccccc1)CSC2,7.0,1.0,0.1,11.5
O=c1c2ccccc2nc(SCc2c(F)cccc2F)n1CC1COc2ccccc2O1 (centres undefined),-12.1,0.9,-0.2,-5.2
CC(=O)N1CCc2c(sc(NC(=O)/C=C/c3cccs3)c2C(N)=O)C1,40.8*,-1.5,0.0,10.0
COc1ccc(C(=O)Nc2cnc(NC(=O)c3ccccc3)cc2C)cc1,45.0*,-2.1,0.2,-8.5
COc1cccc(Nc2cc(N3CCCCCC3)c3nonc3c2[N+](=O)[O-])c1,3.9,-0.4,0.1,-6.4
COc1ccc(N=CC2=C(O)c3ccccc3C2=O)c(OC)c1,69.4*,1.2,0.0,2.9
CN(C)C(=O)Cn1nc(C(=O)N2CCOCC2)cc1-c1cccs1,4.1,0.9,0.2,12.5
CC1CCC/C(=C/Nc2ccccc2C(=O)O)C1=O (centres undefined),-2.0,0.7,0.3,6.8
COc1ccc(-c2cc(C(F)(F)F)n3nc(C(=O)Nc4ccc5c(c4)OCO5)c(Cl)c3n2)cc1OC,-3.5,0.8,0.2,18.1
CCc1sc(C(=O)Nc2nc(C)cs2)cc1C,-34.8,-0.9,-0.1,3.1
CC(=O)c1ccc(OCC[N+](C)(C)Cc2ccccc2)cc1,2.5,3.1,0.1,0.9
Cc1sc2ncn(CC(=O)N3CCN(Cc4ccccc4)CC3)c(=O)c2c1S(=O)(=O)N1CCOCC1,-7.1,0.0,0.0,4.0
NC(=O)c1ccc(-c2nc(NCCN3CCOCC3)c3ncn(-c4ccccc4)c3n2)cc1,60.7*,3.6,0.0,7.0
N#C/C(=C\c1c(Oc2ccccc2)nc2ccccn2c1=O)C(=O)N1CCOCC1,21.0,0.4,0.1,-8.8
CCC(Sc1nc2cc(OC)c(OC)cc2c(=O)n1CCc1ccc(Cl)cc1)C(=O)Nc1cccc(Cl)c1 (centres undefined),7.5,-0.2,0.0,-7.0
Cc1cc(C)c(S(=O)(=O)NCc2ccccc2)c(C)c1,-3.2,2.0,0.1,1.3
CC1=NN(C(=O)c2cc(O)cc(O)c2)C(O)(C(F)(F)F)C1 (centres undefined),0.5,1.4,0.0,-4.1
O=C(CCc1ccccc1)NC(c1ccc2c(c1)OCO2)c1ccc2cccnc2c1O (centres undefined),82.8*,-0.6,-0.6,15.8
Cc1cc(Br)c(S(=O)(=O)N2CCC(C)CC2)cc1C,0.8,0.7,2.1*,6.9
Cc1ccc(-n2nc3cc(C)c(N)cc3n2)cc1,36.9*,-1.2,0.3,-10.5
CC(=O)c1c(C)[nH]c(C(=O)CSc2nnnn2-c2cccc(C)c2)c1C,33.3*,2.1,0.1,10.7
COc1cccc(C2=CC(c3ccccc3C)n3nnnc3N2)c1 (centres undefined),44.4*,-1.1,-0.1,-6.1
COc1ccc(O)c(C2=Nc3ccccc3N=C(c3ccccc3)C2)c1,-46.1,1.7,2.1*,9.7
O=C(Nc1ccc2oc(-c3cccc4c(Br)cccc34)nc2c1)c1ccccc1[N+](=O)[O-],43.2*,0.1,0.1,2.5
SMILES,TEAD-YAP inh,GPR151 ag,FBW7 activator,MITF inh
CN1CCN(CC(=O)N/N=C\c2ccsc2)CC1,0.8,0.7,-0.1,25.5
CC(C)CCCC(C)Nc1ncnc2sccc12 (centres undefined),48.0*,2.4,0.4,14.2
CC12C=CC(CO)(O1)C1C(=O)NC(=O)C12 (centres undefined),-12.2,-1.4,0.2,17.9
O=C(Oc1c([N+](=O)[O-])cccc1[N+](=O)[O-])C1C2CCCCC21 (centres undefined),-4.0,2.4,-0.2,2.9
Cc1ccc2cc3c(nc2c1C)OC(C)C(=O)N(Cc1ccco1)C3 (centres undefined),55.6*,0.9,0.0,3.6
CCC(=O)N1c2ccc(S(=O)(=O)N3CCN(c4ccccc4)CC3)cc2CC1C (centres undefined),1.0,-0.4,0.2,15.5
COc1ccc(-c2cc(-c3ccccc3)c(C#N)c(SCCS(=O)(=O)Cc3ccc(Cl)cc3)n2)cc1,2.5,2.7,0.0,7.8
CCOC(=O)c1c(NC(=O)Cc2ccccc2)sc2c1CCN(C(=O)OCC)C2,1.8,0.4,5.2*,-4.0
Cn1nnnc1Sc1nc(CN2CCOCC2)nc2scc(-c3cccs3)c12,60.6*,-0.8,0.1,-0.9
Cc1ccc(S(=O)(=O)NC2=C([n+]3ccccc3)C(=O)c3ccccc3C2=O)cc1,-1.5,-0.2,0.0,0.9
O=C(COc1ccccc1)Nc1ccc2nn(-c3ccccc3)nc2c1,-11.4,-0.4,0.1,-2.4
COc1ccc(/C=C/c2nn3c(Cn4cnc5ccccc54)nnc3s2)cc1,38.5*,2.9,0.2,7.2
CC(C)NC(=S)N/N=C/c1cccc(O)c1O,-15.2,-0.9,-1.2,89.6*
O=C(CSc1n[nH]c(/C=C/c2ccc(F)cc2)n1)Nc1cc(C(=O)O)cc([N+](=O)[O-])c1,68.9*,-6.4,0.6,9.1
COC(=O)C(=NNc1ccc2c(c1)OCCO2)C(=O)OC,80.5*,-1.7,0.7,-0.5
